Screening results: PubChem BioAssay, National Center for Advancing Translational Sciences (NCATS)
Sampled rows, rich in hits. Any-hit rate of the full collection: about 2.8%.
Pol eta inh: DNA polymerase eta (human) inhibition | Q9Y253 | recombinant Pol eta, fluorescent DNA replication assay | Potency, µM (titrated, usually from 114 µM), for the others: top-dose activity change, negative = inhibition, hits mostly inhibitors | 390,000 compounds, 1.2% hits; note: potency is the fitted concentration of half-maximal effect; % is set by controls: 0 for no effect and ±100 for the full control effect
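Pol eta at 10 nM preincubated with compounds 15 min at room temperature; reaction started with fluorescent substrate (50 nM final) and read kinetically at 0 and 10 min.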
PI5P4K alpha inh: blocks human PI5P4K alpha kinase activity. max response, %. P48426. 330,000 compounds, 1.2% hits. AID 652105. PI5P4Kalpha enzyme, ADP-Glo luminescence, 60 min; active compounds read low; active = max response of -50% or lower; inconclusive = between -30% and -50%; inactive = -30% or higher; note: value at the top dose of about 77 µM; % is set by controls: 0 for no effect and ±100 for the full control effect
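Quantitative HTS of the MLSMR library against PI5P4Kalpha with substrate. ATP added last at 5 microM final; room temperature, 60 minutes. Remaining ATP depleted, ADP converted and read as luminescence.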
POLK inh: inhibitors of human DNA polymerase kappa | 400,000 compounds, 0.53% hits | Potency, µM (top dose mostly 107 µM), inactives show at the top dose activity, negative = inhibition, hits mostly inhibitors | AID 588579 | purified Pol kappa, fluorescent DNA synthesis assay, 10 min; note: potency is the fitted concentration of half-maximal effect; % is set by controls: 0 for no effect and ±100 for the full control effect
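10 nM Pol kappa was preincubated with compounds for 15 min at room temperature. Reaction started with 50 nM (final) substrate. Fluorescence read kinetically at 0 and 10 min.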
POLI inh: DNA polymerase iota (human) inhibition; Pol iota fluorescent replication assay, 10 min; Potency, µM (series often up to 115 µM), for the others: top-dose activity, negative = inhibition, most hits filed as inhibitors; 390,000 compounds, 1% hits; AID 588590; note: potency is the fitted concentration of half-maximal effect
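Fluorescent replication assay read twice, at 0 min and 10 min after adding 50 nM (final) substrate. Enzyme (10 nM) and compounds were first incubated 15 min at room temperature; enzyme-free buffer wells were negative controls.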
WRN inhibitor: inhibitors of human WRN helicase. Potency, µM (doses to about 114 µM), without a hit: at the highest dose activity change, negative = inhibition, actives largely listed as inhibitors. Q14191. WRN helicase unwinding, fluorescent forked duplex, kinetic. AID 651768. 360,000 compounds, 0.46% hits; note: potency is the fitted concentration of half-maximal effect; % is set by controls: 0 for no effect and ±100 for the full control effect; nearly all actives have a fitted effect of over 55% in size
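Fluorescence dequenching readout, ex 525 nm/em 598 nm, kinetic mode: forked duplex DNA (100 nM final) with adjacent fluorophore and quencher unwound by WRN (20 nM final) with 2 mM ATP. Compound preincubation 15 min, room temperature.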
POLB inh: DNA polymerase beta (human) inhibition | Pol beta primer extension/strand displacement, fluorescence kinetic | Potency, µM (series often up to 114 µM), without a hit: at the top dose activity change, negative = inhibition, hits mostly inhibitors | 340,000 compounds, 1.3% hits | AID 485314; note: potency is the fitted concentration of half-maximal effect; % is set by controls: 0 for no effect and ±100 for the full control effect
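Homogeneous kinetic assay of primer extension and strand displacement by 10 nM Pol beta, preincubated 15 min at room temperature with compound before 50 nM substrate (final) was added. Read at 0 and 10 min; four-parameter Hill fit.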
Numbers without * were called inactive; ? = inconclusive; · = no result shown; ! = repeats disagree; [ ] = dose if it differs, or a comment. Unless noted, calls come from the whole dose curve; as a rule, active = well fitted curve in the direction sought with a large enough effect; inconclusive = small, poorly fitted or top-dose-only effect, or another doubt; inactive = no such curve, though single readings can be large; an effect the other way counts as inactive or inconclusive.

SMILES	Pol eta inh	PI5P4K alpha inh	POLK inh	POLI inh	WRN inhibitor	POLB inh
O=C(O)CSC1=NS(=O)(=O)c2ccccc21	·	·	?	89.1µM*	·	·
CSc1sccc1/C=C(/C#N)C(=O)c1ccco1	?	-3.9	-35.4%	?	50.1µM*	-11.4%
O=[N+]([O-])CC(=Nc1ccc(Cl)cc1)N/N=C\c1oc(O)c2ccccc12	39.8µM*	?	-26.3%	71.0%	-3.3%[11.6 µM]	1.3%
O=c1[nH]n2c(=O)c3c([nH]c2c1N=Nc1cccc(C(F)(F)F)c1)CCCC3	?	-19.3	-27.6%	-4.4%	-30.7%	17.8µM*
C/C=C(\C)C(=O)Nc1cccc(C2=NOC3(C2)C[C@@H](C(N)=O)N(C(=O)c2ccccc2C(=O)c2ccccc2)C3)c1 (stereo partly specified)	-17.5%	2.8	-4.4%	40.3%	-1.9%	13.2%
O=C(CCN1C(=O)C2CC=C(Cl)CC2C1=O)NCc1ccco1 (stereo unspecified)	?	-4.8	-2.8%	-9.2%	-11.3%	9.6%
CCC(=O)N(CCC(c1ccccc1)c1ccco1)Cc1cccs1 (stereo unspecified)	-23.3%	-16.9	-9.1%	1.3%	-3.2%[57.1 µM]	7.0%
CCOC(=O)c1cc2c(=O)n3ccccc3nc2n(Cc2ccco2)c1=NC(=O)c1ccc(Br)cc1	-8.5%	·	?	44.7µM*	·	-3.3%
COc1cc(OC)c(S(=O)(=O)NCc2ccco2)cc1S(=O)(=O)NCc1ccco1	-2.5%	-5.1	-8.3%	0.9%	-4.9%	0.9%
Cc1cccc2c(N=Nc3ccc(S(=O)(=O)Nc4cccc(Cl)c4)cc3[N+](=O)[O-])c(O)[nH]c12	?	-71.2*	5.7%	-8.7%	1.1%	-13.4%
CC(=O)Nc1ccc(C(=O)CSc2nnc(-c3ccccc3)n2-c2ccccc2)cc1	-9.0%	·	4.8%	?	·	10µM*
CC[n+]1c(/C=C2\Sc3ccccc3N2C)ccc2cccc(C)c21	?	0.0	-36.9%	?	50.1µM*	28.2µM*
Cc1cc2c(c(=O)o1)C1(C(=O)N(CC(=O)O)c3ccccc31)C(C#N)=C(N)O2 (stereo unspecified)	20µM*	-25.3	?	?	-30.4%	?
CCCCNC(=O)CSc1nc2ccccc2nc1Cc1ccccc1	-10.9%	·	-7.4%[60.1 µM]	18.0%	·	2.0%
CC(=O)Nc1ccc(SCc2csc(C)n2)cc1	7.8%	-11.0	-17.7%	?	-27.8%	2.5%
CN(C)c1ccc(O)c2c1C[C@@H]1C[C@H]3C(N(C)C)C(=O)C(C(N)=O)=C(O)[C@@]3(O)C(=O)C1=C2O (stereo partly specified)	·	·	-17.9%[60.1 µM]	·	·	·
CN(C)S(=O)(=O)n1cc(/C=C(\NC(=O)c2ccccc2F)C(=O)N2CCCC2)c2ccccc21	-17.4%	0.5	10.6%	18.6%	2.5%[57.1 µM]	2.9%
O=C(CCn1cnc2ccccc2c1=O)NCc1ccccc1Cl	-11.8%	·	-4.6%[60.1 µM]	9.4%	·	0.3%
COc1cc2nc(CC(O)c3nc4cc(OC)c(OC)cc4[nH]3)[nH]c2cc1OC (stereo unspecified)	·	·	10µM*	3.16µM*	·	·
Cn1nnnc1Sc1ncnc2scc(-c3ccc(C(F)(F)F)cc3)c12	-16.1%	·	-4.6%	13.8%	·	·
O=C(COC(=O)C1=NN(c2ccccc2)C(=O)CC1)Nc1nc(-c2ccc(F)cc2)cs1	-19.4%	-7.3	-6.0%	2.2%	?	·
Cc1ccc(-n2ncc(C(=O)NCCN3CCC(Cc4ccccc4)CC3)c2C2CCN(C(=O)OC(C)(C)C)CC2)cc1	-18.7%	·	-12.4%	12.3%	·	-17.4%
COc1cc(OC)c2c(O)c3c(c(-c4c5c(c(O)c6c(OC)cc(OC)cc46)CO[C@@H](C)[C@H]5O)c2c1)[C@H](O)[C@H](C)OC3	20µM*	-90.2*	39.8µM*	?	50.1µM*	35.5µM*
CC[C@]12c3[nH]c4ccccc4c3CCN1C(=O)C(CC(=O)NCCCn1ccnc1)C[C@@H]2C(=O)N1CCN(C(=O)C2CC2)CC1 (stereo partly specified)	-10.2%	-0.9	-12.4%	-6.9%	-0.7%	·
CCC(c1ccccc1)C(CC)c1cc(O)c(O)c(O)c1 (stereo unspecified)	-21.2%	-6.2	-5.1%	?	44.7µM*	·
SMILES	Pol eta inh	PI5P4K alpha inh	POLK inh	POLI inh	WRN inhibitor	POLB inh
Nc1nc(-c2ccccc2)c(CCCOc2ccc(NC(=O)CBr)cc2)c(=O)[nH]1	?	-59.5*	-0.3%	-17.2%	-5.9%	·
CCCCCCCCCCCCCc1ccco1	·	·	-8.4%[60.1 µM]	·	·	·
Cc1cc(=O)[nH]c2cc(O)ccc12	2.0%	·	-8.3%	9.3%	-7.5%	1.7%
CCOC(=O)C1=C(Cc2ccc(F)cc2)C(=O)c2ccccc2C1=O	?	·	-19.4%	?	50.1µM*	4.6%
CC(C)c1ccc(OCC(=O)N(Cc2cccs2)C2CCS(=O)(=O)C2)cc1 (stereo unspecified)	-6.9%	·	-3.6%	13.9%	·	-5.1%
OCCCNC(=S)Nc1ccc2nccnc2c1	1.1%	-0.5	-8.0%	14.1µM*	6.9%	49.9%
Oc1ccc(Nc2nc3ccccc3nc2Nc2ccc(O)cc2)cc1	?	-20.6	-15.8%	?	-28.7%	39.8µM*
COc1ccc(C)cc1-n1nnnc1SC/C(O)=C(\C#N)c1nc2ccccc2[nH]1	?	?	?	?	-13.6%	?
COc1ccc(C(=O)N[C@H](C(=O)NCCc2ccc3c(c2)OCCO3)C(C)C)cc1	-1.1%	2.1	3.8%	6.9%	6.9%	·
N#C/C(=C\c1ccc(-c2ccccc2C(=O)O)o1)c1nc2ccccc2[nH]1	?	-69.5*	-23.1%	35.7%	56.2µM*	-21.3%
Cc1ccc(N2C(=O)CSC23C(=O)N(CC(=O)Nc2ccccc2F)c2ccccc23)cc1C (stereo unspecified)	-17.2%	·	-14.8%	-13.0%	·	?
CCOC(=O)[C@]12CCC=C1N(Cc1ccc3c(c1)OCO3)C(=O)[C@H](CC(=O)N1CCN(C(=O)c3ccco3)CC1)C2	·	-0.2	·	·	1.4%	·
O=C(c1ccco1)N1N=C(c2cccs2)CC1c1ccc(F)cc1 (stereo unspecified)	-18.3%	-2.3	-12.6%	-0.1%	0.5%	4.1%
Cc1ccc(O)c(NC(=S)NC(=O)/C=C/c2ccco2)c1	-1.4%	-6.8	-9.4%	19.6%	3.7%	?
CC(=O)Nc1ccc(NC(=O)CSc2nnc(-c3cccnc3)o2)cc1	7.5%	-20.9	-8.8%	50.1µM*	-26.6%	·
C/C(=N\NC(=O)c1ccc(NS(=O)(=O)c2cccs2)cc1)c1ccc(O)cc1O	-12.4%	-95.8*	-18.3%	51.6%	?	36.6%
O=C(O)CCc1ccc(-c2cccs2)n1-c1ccc(C(=O)O)cc1	31.6µM*	-4.8	?	?	-8.4%[57.1 µM]	?
Cc1cccn2c(=O)c(C(=O)NCCc3ccccc3)c(O)nc12	-2.1%	·	5.0%	-14.4%	·	-2.9%
Cc1cc(NC(=O)CSc2n[nH]c(N)n2)no1	-21.6%	-5.0	-12.1%	146.6%	6.6%	-11.3%
COc1ccc(NC(=O)c2cc3c(s2)-c2c(C)cccc2OC3)cc1Cl	?	·	-28.9%	-1.7%	·	11.2µM*
Cc1ccc(N2CC(C(=O)Nc3ccc(S(=O)(=O)Nc4nccs4)cc3)CC2=O)cc1C (stereo unspecified)	-5.1%	-3.1	-16.9%	22.4%	-5.8%	22.9%
